From PubChem
Sampled rows, rich in hits. Any-hit rate of the full collection: about 2.6%.
Ba/F3 V617F tox: reduced viability of JAK2V617F-dependent Ba/F3 cells, primary screen, JAK2V617F inhibitor project, cell-based, Ba/F3 EpoR-JAK2V617F, luminescence | inhibition, % at 5.6 µM | ATP luminescence | 220,000 compounds, 1.1% hits;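 active = inhibition above the campaign mean plus 3 SD over all tested compounds, cut at about 24% in these data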;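 also: cytokine-independent growth of Ba/F3 cells driven by EpoR plus mutant JAK2; 0% = DMSO-treated cells and 100% = JAK inhibitor I control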
GPR7 antagonist: GPR7 receptor antagonists, primary screen, cell-based, fluorescence, single concentration; GPR7-expressing cells, fluorescence antagonist assay; inhibition, % at 4.4 µM; 290,000 compounds, 1.1% hits; AID 1861, 2009; in the data active = inhibition above about 16%, passing the limit was not always enough;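 also: cells stimulated with the agonist NPW; 0% = agonist with vehicle and 100% = vehicle without agonist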
Target sequence (P48145 whole entry, looked up): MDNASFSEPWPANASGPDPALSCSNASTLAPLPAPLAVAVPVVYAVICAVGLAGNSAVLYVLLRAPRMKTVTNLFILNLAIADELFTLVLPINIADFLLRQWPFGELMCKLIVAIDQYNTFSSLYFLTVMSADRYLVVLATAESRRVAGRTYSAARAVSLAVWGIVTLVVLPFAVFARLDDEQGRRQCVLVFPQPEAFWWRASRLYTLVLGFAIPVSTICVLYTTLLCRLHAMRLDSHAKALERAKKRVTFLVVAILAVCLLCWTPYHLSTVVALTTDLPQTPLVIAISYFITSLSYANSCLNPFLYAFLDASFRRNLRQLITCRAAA
DNA FID counter: compounds displacing fluorescent DNA intercalator, primary screen, artefact control for HCV NS3 helicase inhibitor project, biochemical, FID fluorescence; DNA fluorescent intercalator displacement; inhibition, % at 7.9 µM; 290,000 compounds, 0.17% hits; AID 1845, 2009; in the data active = inhibition above about 37%;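 also: 0% = vehicle and 100% = reference compound; higher means more ethidium bromide displaced from hairpin DNA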
IEC-6 cytotox: cytotoxicity in IEC-6 intestinal epithelial cells, primary screen, cytotoxicity control for KLF5 inhibitor project, cell-based, luminescence. inhibition, % at 5 µM. 290,000 compounds, 0.78% hits. IEC-6 cytotoxicity, luminescence viability;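 also: 0% = plate median of test compound wells and 100% = cytotoxic reference compound wells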
BaF3 tox: parental Ba/F3 cell viability inhibition, counter-screen for JAK2V617F inhibitor project, murine pro-B, CellTiter-Glo luminescence | CellTiter-Glo ATP luminescence | inhibition, % at 5.6 µM | 220,000 compounds, 1.1% hits | AID 1486, 2009;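 active = inhibition above a per-campaign cutoff, the mean inhibition of all tested compounds plus 3 SD, cut at about 27% in these data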;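 also: 0% = DMSO wells and 100% = JAK Inhibitor I control wells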
KLF5 inhibitor: KLF5 expression inhibitors, primary screen, DLD-1 cells, luminescence. inhibition, % at 5 µM. AID 1700, 2009. DLD-1 KLF5 promoter-luciferase reporter. 290,000 compounds, 0.23% hits;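 active = inhibition above a per-plate limit of that plate's mean compound inhibition plus 3 SD, cut at about 60% in these data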;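 also: 0% = DMSO wells and 100% = LY294002 at 200 µM; higher means less KLF5 promoter-driven luciferase light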
GPR7 antag conf: GPR7 receptor antagonists, confirmation, cell-based, fluorescence, single concentration; inhibition, % at 4.4 µM; shares compounds with GPR7 antagonist; 2,400 compounds, 52% hits; GPR7-expressing cells, calcium fluorescence antagonist mode; AID 1952, 2009; in the data active = inhibition above about 24%;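 also: stimulated with the GPR7 agonist NPW; 0% = agonist plus vehicle and 100% = vehicle alone without agonist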
MCHR1 antag: MCHR1 antagonists in cells, counter-screen for GPR7 antagonist project, cell-based, fluorescence, human; 2,400 compounds, 62% hits; AID 2148, 2009; inhibition, % at 4.4 µM; MCHR1-expressing cells, fluorescence antagonist assay; shares compounds with GPR7 antagonist;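 also: 0% = vehicle with agonist and 100% = vehicle without agonist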
Numbers without * were called inactive. Rule as the data show it, unless noted: active = inhibition above about 22%; inactive = the rest.

For CCCCc1ccc(-c2ccc(Br)cc2)nc1 the results were Ba/F3 V617F tox 0.2, GPR7 antagonist 29.8*, DNA FID counter 2.5, IEC-6 cytotox -0.2, BaF3 tox 7.4, KLF5 inhibitor -18.9, GPR7 antag conf -16.6 and MCHR1 antag 0.4.
`CCN1CCN(C2=CC3=CC(=C(C#N)C#N)CCC3CC2)CC1` (configuration not stated) gave Ba/F3 V617F tox 7.1, GPR7 antagonist 59.7*, DNA FID counter -3.5, IEC-6 cytotox 13.9, BaF3 tox 5.8, KLF5 inhibitor -17.1, GPR7 antag conf 68.3* and MCHR1 antag 91.3*.
`COc1ccccc1-c1noc(CCC(=O)Nc2cc(C(F)(F)F)ccc2Cl)n1` gave Ba/F3 V617F tox 0.3, GPR7 antagonist 23.3*, DNA FID counter -12.8, IEC-6 cytotox -3.1, BaF3 tox 5.0, KLF5 inhibitor -1.2, GPR7 antag conf 15.4 and MCHR1 antag 32.2*.
CC(=O)N1CCc2cc(S(=O)(=O)CCC(=O)NCc3ccc(Cl)cc3)ccc21 was read as GPR7 antagonist -3.9, DNA FID counter -30.6, IEC-6 cytotox -0.6 and KLF5 inhibitor -25.3.
For CCOC(=O)c1sc(NC(=O)Nc2ccc(Cl)cc2)cc1C the results were Ba/F3 V617F tox -2.0, GPR7 antagonist 35.3*, DNA FID counter 17.3, IEC-6 cytotox -1.4, BaF3 tox 0.8, KLF5 inhibitor -50.2, GPR7 antag conf 63.2* and MCHR1 antag 72.4*.
`CC(=O)c1cn(CCOc2cc(C)ccc2C)c2ccccc12` gave GPR7 antagonist 29.2*, DNA FID counter -19.9, IEC-6 cytotox 5.7, KLF5 inhibitor 36.5, GPR7 antag conf 47.2* and MCHR1 antag 67.9*.
For Cc1ccc2c(c1)c1c(n2CC(O)CNC(CO)(CO)CO)CCCC1 (configuration not stated) the results were Ba/F3 V617F tox -0.3, GPR7 antagonist -1.9, DNA FID counter 12.8, IEC-6 cytotox 0.5, BaF3 tox 13.1 and KLF5 inhibitor -0.6.
For Cc1ccc(-n2c(SCC(=O)N3CC(=O)Nc4ccccc43)nc3ccccc3c2=O)cc1 the results were Ba/F3 V617F tox -1.3, GPR7 antagonist 27.2*, DNA FID counter -31.9, IEC-6 cytotox 4.7, BaF3 tox 7.0, KLF5 inhibitor 7.6, GPR7 antag conf 6.4 and MCHR1 antag -10.4.
CC1(C)CSC(=NCc2ccccc2)N1C(=O)c1cccc([N+](=O)[O-])c1 was read as Ba/F3 V617F tox -4.8, GPR7 antagonist 71.1*, DNA FID counter 8.8, IEC-6 cytotox -3.3, BaF3 tox 3.2, KLF5 inhibitor -12.8, GPR7 antag conf 75.3* and MCHR1 antag 82.3*.
For O=C(COC(=O)c1ccccc1C(=O)c1ccccc1)Nc1ccc(SC(F)F)cc1 the results were Ba/F3 V617F tox 0.9, GPR7 antagonist -13.1, DNA FID counter -18.6, IEC-6 cytotox -0.7, BaF3 tox 2.7 and KLF5 inhibitor 9.3.
For CCCCN(C)CC(O)Cn1cc(/C=C/C(=O)c2ccc(C)cc2)c2ccccc21 (configuration not stated) the results were GPR7 antagonist 37.0*, DNA FID counter 22.7, IEC-6 cytotox -4.6, KLF5 inhibitor -18.8, GPR7 antag conf 37.0* and MCHR1 antag 35.9*.
Screening Cc1ccc(C(=O)C[n+]2cc(-c3ccc(C)cc3)n3c2CCCCC3)cc1 returned Ba/F3 V617F tox 102.1*, GPR7 antagonist 60.0*, DNA FID counter 38.9*, IEC-6 cytotox 19.6, BaF3 tox 88.9*, KLF5 inhibitor 3.1, GPR7 antag conf 32.2* and MCHR1 antag 50.3*.
For NS(=O)(=O)c1cc(C(=O)OCC(=O)c2ccccc2)c(Cl)cc1Cl the results were Ba/F3 V617F tox 0.0, GPR7 antagonist 21.8*, DNA FID counter -0.5, IEC-6 cytotox 8.0, BaF3 tox 7.0, KLF5 inhibitor -14.4, GPR7 antag conf 17.7 and MCHR1 antag 0.0.
Screening COc1ccccc1NC(=O)CSc1nnnn1C1CCCC1 returned GPR7 antagonist -5.3, DNA FID counter -14.4, IEC-6 cytotox -4.9 and KLF5 inhibitor -7.9.
Screening Cc1ccc(C(=O)Nc2ncc(C)s2)o1 returned Ba/F3 V617F tox 2.9, GPR7 antagonist -12.3, DNA FID counter -4.9, IEC-6 cytotox 5.3, BaF3 tox 7.8 and KLF5 inhibitor -177.3.
Screening Cc1ccc(S(=O)(=O)/N=C(\N)Nc2nc(C)c3cc(C)c(C)cc3n2)cc1 returned Ba/F3 V617F tox 0.2, GPR7 antagonist 30.4*, DNA FID counter -2.6, IEC-6 cytotox 2.5, BaF3 tox 0.2, KLF5 inhibitor -18.3, GPR7 antag conf 13.6 and MCHR1 antag 20.7.
`Cc1cc(Cl)ccc1NNC(=O)c1cccs1` gave Ba/F3 V617F tox -5.2, GPR7 antagonist 22.9*, DNA FID counter 2.0, IEC-6 cytotox -3.2, BaF3 tox 0.2, KLF5 inhibitor 5.8, GPR7 antag conf 0.6 and MCHR1 antag 3.2.
For COc1ccc2[nH]c3c(c2c1)CCN1C(=O)N([C@@H](C)C(=O)NC2CCCCC2C)C(=O)[C@]31C (some centres not stated) the results were GPR7 antagonist 22.8*, DNA FID counter -42.5, IEC-6 cytotox 10.8, KLF5 inhibitor 16.7, GPR7 antag conf 9.8 and MCHR1 antag 58.3*.
`C[C@H]1[C@H](C)CC[C@]2(C(=O)O)CC[C@]3(C)C(=CC[C@@H]4[C@@]5(C)C[C@@H](O)[C@H](O)C(C)(C)[C@@H]5CC[C@]43C)[C@H]12` gave Ba/F3 V617F tox -0.3, GPR7 antagonist -5.5, DNA FID counter -6.1, IEC-6 cytotox -6.3, BaF3 tox 6.1 and KLF5 inhibitor -2.5.
Screening Cc1cc(Cl)cc(C)c1OCCOCCNCc1ccccc1 returned GPR7 antagonist 27.4*, DNA FID counter 28.3, IEC-6 cytotox 0.6, KLF5 inhibitor -40.6, GPR7 antag conf 35.2* and MCHR1 antag 28.0*.
`O=C(CCn1cnc2ncccc2c1=O)N1CCN(c2cccc(Cl)c2)CC1` gave Ba/F3 V617F tox -0.7, GPR7 antagonist -17.7, DNA FID counter -16.8, IEC-6 cytotox -2.2, BaF3 tox -1.1 and KLF5 inhibitor -17.4.
Screening Cc1ccc(S(=O)(=O)N2CCCCC2)cc1NC(=O)COC(=O)Cc1ccc(Cl)cc1 returned Ba/F3 V617F tox -6.1, GPR7 antagonist 6.2, DNA FID counter -17.9, IEC-6 cytotox 0.3, BaF3 tox 2.3 and KLF5 inhibitor 7.5.
